Source: PubChem BioAssay (National Center for Advancing Translational Sciences (NCATS))
Hits are enriched below; roughly 19% of the tested compounds scored in any of these assays.
HT1080 IDH1KD tx = HT-1080 IDH1 knockdown cell toxicity (counter line) | HT-1080 IDH1 knockdown viability, ATP luminescence, 48 h | 360,000 tested, 2% active | Potency, µM (highest dose often 46.1 µM), actives largely listed as cytotoxic | AID 686971
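HT-1080-IDH1KD cells (IDH1 knocked down), 750/well in RPMI with 5% FBS, treated with compound 48 h at 37 degrees C. Viability by CellTiter-Glo luminescence, normalised to DMSO and no-cell wells; concentration-response curves classed.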
DT40 TDP1 CPT = DT40-hTDP1 cell growth loss with CPT. chicken DT40 Tdp1-/-;hTDP1 cells + 20 nM CPT, ATP luminescence, 48 h. Potency, µM (top dose mostly 46.2 µM), most hits filed as inhibitors. 420,000 tested, 12% active. AID 686979; also: nearly all actives have a fitted effect of over 55% in size
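Chicken DT40 Tdp1-/- cells stably complemented with human TDP1 were seeded at 400 cells/well in medium containing 20 nM camptothecin, exposed to pin-transferred compounds, and grown at 37 °C for at least 48 hr. Viability was read as ATP luminescence.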
HT1080NT lethal = kills 2HG-producing HT-1080-NT fibrosarcoma cells | Potency, µM (series often up to 46.1 µM), most hits filed as cytotoxic | HT-1080-NT fibrosarcoma viability, CellTiter-Glo ATP luminescence, 48 h | 360,000 tested, 1.6% active;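 also: NT is the 2HG producing partner of a matched IDH1 knockdown line; nearly all actives have a fitted effect of over 55% in size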
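Luminescent CellTiter-Glo readout after 48 hours of compound exposure at 37 degrees C defined viability of HT-1080-NT cells. Activity was normalized to DMSO wells and cell-free media wells; concentration-response curves were fitted and assigned curve classes.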
TDP1 cell noCPT = qHTS for Inhibitors of human tyrosyl-DNA phosphodiesterase 1 (TDP1): qHTS in cells in absence of CPT | AID 686978, 2013 | 420,000 tested, 15% active | Potency, µM (highest dose often 46.2 µM), most hits filed as inhibitors | DT40 Tdp1-/- hTDP1 cells, no CPT, ATP luminescence, 48 h; also: nearly all actives have a fitted effect of over 55% in size
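Growth kinetics read by CellTiter-Glo luminescence after ≥48 hr at 37 °C. Cells: DT40 Tdp1-/- stably carrying human TDP1, 400 per well, compound exposure in the absence of CPT (DMSO vehicle).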
IL1B secr inh = inflammasome signaling inhibition, IL-1 beta readout; activity change, % at 57.5 µM; 360,000 tested, 4.7% active; AID 743279; THP-1 LPS/ATP IL-1B secretion, AlphaLISA, 16 h; hits give low values; in the data active = activity change below about -50%; inconclusive = mostly about -30% to -49%
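Secreted IL-1B measured by AlphaLISA bead assay after 16 h compound exposure of THP-1 cells; compounds (final up to 57.5 uM) added 1 h before LPS (250 ng/mL) and ATP (1.25 mM) stimulation; lower signal means less secretion.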
Numbers stand for hits; - = inactive; ? = inconclusive; . = no result shown; [ ] = dose if it differs, or a comment. Unless noted, calls follow the shape of the dose curve; as a rule, active = well fitted curve in the direction sought with a large enough effect; inconclusive = small, poorly fitted or top-dose-only effect, or another doubt; inactive = no such curve, though single readings can be large; an effect the other way counts as inactive or inconclusive.

SMILES | HT1080 IDH1KD tx | DT40 TDP1 CPT | HT1080NT lethal | TDP1 cell noCPT | IL1B secr inh
O=C(NCc1ccc(Cl)cc1)NC1COc2ccccc2C1 (stereo not given) | . | - | . | - | .
CC(C)c1cc(Cn2c3ccccc3c(=O)n2C(C)Cn2cc(C3=CCCCC3)nn2)on1 (stereo not given) | - | ? | - | ? | -
CC(C)(C)OC(=O)C[C@H]1C/C=C\C[C@@H](CC(=O)NCCO)C(=O)N2CCC[C@H]2COC1=O | - | - | - | - | -
O=C(Cc1ccc(Cl)cc1)NCC(=O)N1CCN(c2ccccc2)CC1 | ? | 29µM | ? | 23µM | -
N#Cc1c(N)nc(N)nc1Nc1ccc(Br)cc1 | - | ? | - | 15µM | -
C=CC[C@H](CC(=O)NCCO)C(=O)N[C@H](COC(=O)[C@@H](CC=C)CC(=O)OC(C)(C)C)Cc1ccccc1 | - | - | - | ? | -
NC(=S)NN=Cc1cc(-c2cccc(N)c2)ccn1 | ? | 3.7µM | - | 4.1µM | -
COc1ccccc1NS(=O)(=O)c1cccc(C(=O)N/N=C/c2ccc3c(c2)OCCO3)c1 | - | - | - | - | -
Cc1cc(C)nc(NS(=O)(=O)c2ccc(NC(=O)c3cccc(N4C(=O)CCC4=O)c3)cc2)n1 | - | - | 23.1µM | - | -
CCN1CCN(C(=S)NC(C)c2ccccc2)CC1 (stereo not given) | - | - | - | - | -
COc1ccc([N+](=O)[O-])cc1Nc1c2ccccc2nc2ccccc12 | 5.2µM | 2.6µM | 5.2µM | 2.6µM | -
CCCCCC1CC(=O)NC1(C(=O)OCC)C(=O)OCC (stereo not given) | - | - | - | - | -64.0
Cc1nnc(Sc2cc(C(=O)NC3CC3)c3ccccc3n2)s1 | - | ? | - | 7.3µM | -
CCN(CC)C(=O)c1sc2c(c1C)c(=O)n(-c1ccc(C)c(C)c1)c(=O)n2CC(=O)NCC1CCCO1 (stereo not given) | - | - | - | - | -
CCn1c2ccccc2c2cc(NC(=O)c3cccc([N+](=O)[O-])c3)ccc21 | ? | 21µM | ? | 21µM | -
Oc1ccc(-c2[nH]ncc2-c2ccc(Cl)cc2)c(O)c1 | - | - | - | ? | -
C/C=C1\COC(C(=O)NCc2ccccc2)(C(F)(F)F)C=C1C=C(C)C (stereo not given) | - | ? | - | ? | -
O=C(CN1CCN(c2ccc(F)cc2)CC1)Nc1ccccc1C(=O)NCCc1ccccc1 | - | ? | -[9.24 µM] | 16µM | -
CN(C)CCCNC(=O)C(=O)Nc1ccc2c(c1)N(S(=O)(=O)c1cccs1)CCC2 | - | ? | - | ? | -
Cc1noc(C)c1-c1ccc2ncnc(NCc3cccnc3)c2c1 | . | 9.2µM | . | ? | .
CCOc1ccc2cc(C#N)c(SCC(=O)N3CCC(C)CC3)nc2c1 | - | ? | - | 21µM | -
O=C(Nc1ccc(Cl)cc1)C1Cc2c(-c3ccccc3Oc3ccccc3)ccnc2O1 (stereo not given) | ? | 23µM | ? | ? | -53
CCc1ccc(NC(=O)N2CCCCCC2)cc1 | - | - | - | - | ?
Cc1nc(N2CCOCC2)c2c(C(=O)NCCc3ccccc3)c(C)oc2n1 | . | - | . | - | .
COc1cc(C(=O)N/N=C(\C)Cc2ccccc2)cc(OC)c1OC | 1.03µM | - | 1.16µM | - | -
SMILES | HT1080 IDH1KD tx | DT40 TDP1 CPT | HT1080NT lethal | TDP1 cell noCPT | IL1B secr inh
Nc1nc(-c2cccnc2)nn1C(=O)c1ccc(F)cc1 | - | - | - | - | -
CCn1c2ccccc2c2cc(NC(=O)c3cccc([N+](=O)[O-])c3C)ccc21 | 13µM | ? | 23µM | 15µM | -
c1ccc(-c2nn[nH]n2)nc1 | - | - | - | - | -
CCN(CC(=O)Nc1cc(S(=O)(=O)N2CCOCC2)ccc1C)Cc1ccccc1 | - | 16µM | - | 13µM | -
CCOC(=O)CSc1snnc1C | - | - | - | - | -
O=c1nc2sc3ccccc3n2c(=O)n1-c1ccc(Cl)c(Cl)c1 | . | ? | . | 10.3µM | .
O=C(NNS(=O)(=O)c1ccc([N+](=O)[O-])cc1)c1cnn(-c2ccccc2)c1-n1cccc1 | - | 0.46µM | - | 0.46µM | -
CCn1cc(S(=O)(=O)NCc2ccc(OC)cc2)cn1 | - | - | - | - | -
Cc1ccc(C)c2[nH]c(=O)c(C(c3nnnn3Cc3ccccc3)N3CCc4ccccc4C3)cc12 (stereo not given) | - | 21µM | - | - | -
